# Sampled rows, rich in hits. Any-hit rate of the full collection: about 12%.
# PI5P4Ka inh = qHTS for Inhibitors of phosphatidylinositol 5-phosphate 4-kinase (PI5P4K); max response, %; AID 652105, 2013; PI5P4Kalpha enzyme, ADP-Glo luminescence, 60 min; stronger effect = lower value; Phosphatidylinositol 5-phosphate 4-kinase type-2 alpha (Homo sapiens), P48426; 330,000 tested, 1.2% active; active = max response of -50% or lower; inconclusive = between -30% and -50%; inactive = -30% or higher; also: value at the top dose of about 77 µM; % is scaled to controls: 0 for no effect and ±100 for the full control effect
#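 Single end-point luminescence (ADP-Glo) quantified ADP from PI5P4Kalpha turnover; ATP 5 microM final, 1 h at RT, 0.1% CHAPS and 0.28 mM EGTA in HEPES pH 7.4.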
# BAZ2B block = qHTS Assay for Inhibitors of BAZ2B; Bromodomain adjacent to zinc finger domain protein 2B (Homo sapiens), Q9UIF8; Potency, µM (top dose mostly 114 µM), inactives show at the highest dose activity change, negative = inhibition, actives largely listed as inhibitors; AID 504333, 2011; 360,000 tested, 4.4% active; AlphaScreen BAZ2B-H3K14Ac peptide displacement; also: potency is read from the fitted curve at half-maximal effect; % is scaled to controls: 0 for no effect and ±100 for the full control effect; nearly all actives have a fitted effect of over 60% in size
# Target sequence (Q9UIF8 whole entry, looked up, the tested form may be a part): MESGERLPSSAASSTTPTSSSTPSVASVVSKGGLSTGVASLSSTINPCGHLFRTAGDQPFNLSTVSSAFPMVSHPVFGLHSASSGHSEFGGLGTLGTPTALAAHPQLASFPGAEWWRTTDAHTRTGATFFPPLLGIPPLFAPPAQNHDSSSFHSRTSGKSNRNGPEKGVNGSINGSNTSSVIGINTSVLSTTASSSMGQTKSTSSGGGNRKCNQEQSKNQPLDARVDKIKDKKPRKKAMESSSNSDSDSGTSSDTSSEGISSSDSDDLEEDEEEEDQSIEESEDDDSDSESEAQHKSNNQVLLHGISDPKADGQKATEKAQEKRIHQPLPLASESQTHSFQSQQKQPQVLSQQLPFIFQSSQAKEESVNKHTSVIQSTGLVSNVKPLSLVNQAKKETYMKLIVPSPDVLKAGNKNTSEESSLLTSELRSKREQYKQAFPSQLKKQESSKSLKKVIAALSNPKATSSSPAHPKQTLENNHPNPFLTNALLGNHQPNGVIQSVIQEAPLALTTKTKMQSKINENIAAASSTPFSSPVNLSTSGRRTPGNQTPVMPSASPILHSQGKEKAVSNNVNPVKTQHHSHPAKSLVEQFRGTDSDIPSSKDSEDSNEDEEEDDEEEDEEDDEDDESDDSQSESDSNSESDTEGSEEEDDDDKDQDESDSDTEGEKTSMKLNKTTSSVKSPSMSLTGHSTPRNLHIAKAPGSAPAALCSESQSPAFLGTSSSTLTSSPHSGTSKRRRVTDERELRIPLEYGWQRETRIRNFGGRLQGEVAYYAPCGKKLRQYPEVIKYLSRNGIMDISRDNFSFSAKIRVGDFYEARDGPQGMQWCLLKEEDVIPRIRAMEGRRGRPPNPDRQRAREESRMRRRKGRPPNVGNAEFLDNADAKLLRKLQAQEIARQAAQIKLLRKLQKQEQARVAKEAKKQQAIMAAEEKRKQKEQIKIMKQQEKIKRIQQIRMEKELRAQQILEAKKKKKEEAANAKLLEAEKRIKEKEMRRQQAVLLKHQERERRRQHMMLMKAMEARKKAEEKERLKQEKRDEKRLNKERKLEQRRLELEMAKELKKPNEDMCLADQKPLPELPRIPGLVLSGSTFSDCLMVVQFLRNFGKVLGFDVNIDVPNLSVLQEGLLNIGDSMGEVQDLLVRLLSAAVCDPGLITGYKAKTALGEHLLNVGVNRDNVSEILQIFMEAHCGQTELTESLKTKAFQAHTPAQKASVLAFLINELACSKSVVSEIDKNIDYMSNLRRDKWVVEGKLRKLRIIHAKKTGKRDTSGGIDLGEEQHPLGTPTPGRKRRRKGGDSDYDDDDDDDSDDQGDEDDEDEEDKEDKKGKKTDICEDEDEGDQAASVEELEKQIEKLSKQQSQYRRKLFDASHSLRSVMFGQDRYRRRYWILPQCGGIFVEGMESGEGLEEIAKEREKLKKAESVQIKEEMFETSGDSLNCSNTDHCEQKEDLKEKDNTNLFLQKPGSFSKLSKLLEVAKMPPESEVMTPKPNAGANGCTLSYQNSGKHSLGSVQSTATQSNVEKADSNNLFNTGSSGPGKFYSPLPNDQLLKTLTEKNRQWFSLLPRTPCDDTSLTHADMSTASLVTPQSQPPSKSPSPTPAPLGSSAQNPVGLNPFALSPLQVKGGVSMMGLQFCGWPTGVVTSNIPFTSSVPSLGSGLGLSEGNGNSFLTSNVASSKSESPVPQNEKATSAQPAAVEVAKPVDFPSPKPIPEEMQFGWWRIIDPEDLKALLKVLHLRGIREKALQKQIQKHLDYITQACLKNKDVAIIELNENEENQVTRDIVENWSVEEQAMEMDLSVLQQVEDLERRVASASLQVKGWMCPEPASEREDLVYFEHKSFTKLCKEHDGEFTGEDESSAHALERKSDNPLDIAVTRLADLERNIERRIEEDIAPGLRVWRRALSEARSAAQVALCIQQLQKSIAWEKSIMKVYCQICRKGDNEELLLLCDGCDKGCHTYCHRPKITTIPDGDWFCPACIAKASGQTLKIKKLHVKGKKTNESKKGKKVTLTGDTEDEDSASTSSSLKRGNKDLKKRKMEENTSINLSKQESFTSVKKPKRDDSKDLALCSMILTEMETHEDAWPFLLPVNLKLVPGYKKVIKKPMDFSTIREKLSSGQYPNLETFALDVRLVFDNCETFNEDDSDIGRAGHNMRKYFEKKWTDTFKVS
#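 AlphaScreen luminescence quantifies BAZ2B engagement of H3K14Ac peptide; the protein and biotinylated peptide are both at 50 nM final, buffer PBS pH 7.4 with 0.01% Tween-20, all steps at room temperature.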
# PLK1 PBD block = qHTS for Inhibitors of PLK1-PDB (polo-like kinase 1 - polo-box domain): Primary Screen | Serine/threonine-protein kinase PLK1 (Homo sapiens), P53350 | Plk1 PBD binding of FITC phosphopeptide, fluorescence polarization | Potency, µM, inactives show max response, negative = inhibition, most hits filed as inhibitors | 360,000 tested, 2.8% active | AID 720504, 2013; also: potency is read from the fitted curve at half-maximal effect; series mostly up to about 57 µM; % is scaled to controls: 0 for no effect and ±100 for the full control effect; nearly all actives have a fitted effect of over 65% in size
# HP1b chromo inh = HTS for Inhibitors of HP1-beta Chromodomain Interactions with Methylated Histone Tails | Chromobox protein homolog 1 (Homo sapiens), P83916 | AlphaScreen HP1-beta / biotin-H3K9me3 peptide binding | Potency, µM (titrated, usually from 114 µM), for the others: at the highest dose activity change, negative = inhibition, hits mostly inhibitors | 390,000 tested, 0.56% active | AID 540317, 2011; also: potency is read from the fitted curve at half-maximal effect; nearly all actives have a fitted effect of over 70% in size
#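 HP1-beta protein (50 nM final) preincubated 30 min at room temperature with biotinylated H3(1-18)K9me3 peptide (50 nM) in PBS pH 7.4, 0.01% Tween-20, then compound added for 30 min. AlphaScreen streptavidin donor/nickel chelate acceptor beads (10 ug/mL final), 30 min dark, luminescence read.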
# G9a inh = qHTS Assay for Inhibitors of Histone Lysine Methyltransferase G9a. G9a H3K9 monomethylation, AlphaScreen, 2 h. AID 504332, 2011. Potency, µM (doses to about 102 µM), for inactives: at the highest dose activity, negative = inhibition, usual class: inhibitors. Histone-lysine N-methyltransferase EHMT2 (Homo sapiens), Q96KQ7. 350,000 tested, 8.8% active; also: potency is read from the fitted curve at half-maximal effect; % is scaled to controls: 0 for no effect and ±100 for the full control effect; nearly all actives have a fitted effect of over 75% in size
#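 AlphaScreen read-out: biotin-H3K9 peptide (500 nM) methylation by 20 nM enzyme with 20 uM SAM, 2 h at room temperature after 15 min compound preincubation; anti-monomethyl H3K9 antibody plus donor/acceptor beads, 10 min dark.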
# JMJD2A Tudor = qHTS Assay for Inhibitors of JMJD2A-Tudor Domain; 390,000 tested, 4.4% active; Potency, µM (top dose mostly 114 µM), without a hit: at the highest dose activity change, negative = inhibition, actives largely listed as inhibitors; AlphaScreen JMJD2A-Tudor / H3K4me3 peptide binding; AID 504339, 2011; Lysine-specific demethylase 4A (Homo sapiens), O75164; also: potency is read from the fitted curve at half-maximal effect; % is scaled to controls: 0 for no effect and ±100 for the full control effect; nearly all actives have a fitted effect of over 50% in size
# Active calls of the source: *; ? = inconclusive; nt = no result given; ! = not confirmed by another sample; [ ] = another dose, or the depositor's remark. Unless noted, calls follow the shape of the dose curve; as a rule, active = well fitted curve in the direction sought with a large enough effect; inconclusive = small, poorly fitted or top-dose-only effect, or another doubt; inactive = no such curve, though single readings can be large; an effect the other way counts as inactive or inconclusive.
SMILES,PI5P4Ka inh,BAZ2B block,PLK1 PBD block,HP1b chromo inh,G9a inh,JMJD2A Tudor
COc1ccc(NC(=O)CSc2nnc(NC(=O)NC3CCCCC3)s2)cc1OC,nt,-2%,nt,25%,-2%[59 µM],-6%
COc1cc2c(cc1OC)C1O[C@](CCCCN3C(=O)c4ccccc4C3=O)(C2)Oc2c1c(=O)oc1ccc(F)cc21,nt,8.9µM*,nt,nt,?,nt
CCCC(C)C(=O)Nc1ccc(S(=O)(=O)Nc2nccs2)cc1 (stereo not drawn),-1,50µM*,-25%,40%,nt,-14%
O=C(CSc1nnc(-c2cnccn2)n1Cc1ccco1)c1ccccc1,-2,-29%,1%,41%,45µM*,-4%
O=C(CCS(=O)(=O)c1cc2c3c(c1)CCN3C(=O)CC2)Nc1cccc(Br)c1,nt,2%,nt,17%,?,79µM*
Cc1ccc(C)c(NC(=S)N2CCC(NC(=O)c3ccco3)CC2)c1,1,6%,-3%,19%,10%,-5%
Cc1cc(C)nc(/N=c2/ssnc2Cl)c1,-1,nt,1.1µM*,-16%,6.3µM*,-19%
Nc1nc2ccccc2cc1C(=O)NCc1ccc(-c2ccccc2)cc1,-4,nt,-4%,nt,nt,nt
Cc1ccc(C(=O)CC(C(=O)O)P(=O)(c2ccccc2)c2ccccc2)cc1 (stereo not drawn),-1,-26%,-27%,5%,71µM*,-21%
Cc1cc(OCCCn2ccnc2)ccc1[N+](=O)[O-],4,56µM*,-9%,?,nt,6.3µM*
CC(C)C(=O)OCC(=O)Nc1ccc(N=Nc2ccccc2)cc1,-2,40µM*,1%,?,45µM*,35µM*
C=Cc1ccc(Cn2c(C(=O)O)c(CNC3CCCCC3)c3ccc(OC)cc32)cc1,nt,?,nt,9%,-30%[59 µM],-33%
O=C(O)CCSc1nnc(-c2ccncc2)n1-c1ccccc1,-10,3%,-6%,21%,-51%[59 µM],1%
O=C(CSc1ccc(Cl)cc1)NNC(=O)c1cccnc1,7,-6%,-18%,14%,0%,-25%
O=C(CCS(=O)(=O)c1ccc(Br)cc1)Nc1ccc(F)cc1F,nt,10%,nt,33%,2%[59 µM],9%
COc1ccc2oc(-c3ccc(NC(=O)c4ccc(Cl)cc4Cl)cc3)nc2c1,nt,2%,nt,25%,5%[59 µM],-1%
C(=N\Nc1nc(-c2ccccn2)nc2ccccc12)/c1ccccc1,nt,50µM*,nt,12%,-16%,?
O=C1CCCC(O)=C1N=Nc1c(Cl)cc(Cl)cc1Cl,1,50µM*,0%,10%,8.9µM*,?
COC(=O)c1sccc1-c1ccc(C(N)=O)o1,nt,?,nt,nt,50µM*,nt
CCOc1ccccc1NC(=S)N1CCN(c2ccc(OC)cc2)CC1,2,?,-3%,14%,?,?
Cc1cccc(C2CN(C)CCc3c2cc(O)c(O)c3Cl)c1 (stereo not drawn),2,-8%,-5%,15%,24µM*,-35%
CC1CNCCN1S(=O)(=O)c1cccc2cnccc12 (stereo not drawn),-3,?,-14%,33%,11µM*!,-28%
N[C@@H](CS(=O)O)C(=O)O,nt,nt,nt,nt,21µM*!,nt
c1cncc(-c2nc(N3CCCCCC3)c3ccccc3n2)c1,-6,-6%,-5%,65%,3%,-1%
COC(=O)C1=C(C)N(c2ccccc2)/C(=C/c2cccs2)C1=O,nt,-6%,2%,20%,-34%,-9%
SMILES,PI5P4Ka inh,BAZ2B block,PLK1 PBD block,HP1b chromo inh,G9a inh,JMJD2A Tudor
COc1ccc(C)cc1Nc1n[n+](-c2ccccc2)c(-c2cc([N+](=O)[O-])cc(OC)c2O)s1,-24,?,8%,-2%,32µM*,?
NC(=S)N/N=C1\CC(c2ccc3c(c2)OCCCO3)Oc2ccc(F)cc21 (stereo not drawn),0,25µM*,-1%,-22%,nt,?
Cc1cc2c(s1)c1cnn(Cc3ccccc3)c(=O)c1n2C,nt,nt,nt,nt,nt,3%
CCN1C(=O)/C(=C\c2nc3ccccc3c(=O)n2-c2ccccc2)c2ccccc21,2,50µM*,-2%,-16%,?,45µM*
O=C(O)c1ccn[nH]1,-5,nt,-11%,-2%,nt,45µM*
O=C1OC(c2ccccc2)=NC12CC2c1ccc(Cl)cc1 (stereo not drawn),6,30%,1.9µM*,124%,3%[59 µM],20%[57.1 µM]
Nc1ccn([C@@H]2O[C@H](C(=O)Nc3ccc(Oc4ccccc4)nc3)[C@@H](O)[C@H]2O)c(=O)n1,1,nt,-3%,nt,nt,nt
CCN(C(=S)Nc1cccnc1)c1ccccc1,-5,-17%,-8%,18%,-37%,-3%
Cc1ncc(CO)c(/C=N/NC(=S)Nc2ccc(F)cc2)c1O,?,3.2µM*,-27%,?,-152%[59 µM],40µM*
CN(C)CCCC1Sc2ccccc2Sc2ccccc21 (stereo not drawn),3,nt,-5%,71µM*,nt,20µM*
Cc1ccc(Nc2c(-c3ccccn3)nc3ccc(Br)cn23)cc1,nt,-33%,nt,34%,17%[59 µM],?
COc1cc(=O)[nH]c(SCC(=O)Nc2nc3c(s2)CCCC3)n1,-13,2%,12µM*,-5%,9%[59 µM],32µM*
Cc1ccc(NC2=NCC(=O)N2CCc2ccccc2)cc1C,-1,-4%,-21%,62%,-36%[12.7 µM],-17%
O=C(NCCCn1ccnc1)/C(=C/c1ccco1)NC(=O)c1ccco1,-7,-36%,-13%,?,-31%,?
Cc1ccc(C)c(N(C(=O)CCC(=O)Nc2cc(C)on2)C(C(=O)NC2CCCC2)c2ccco2)c1 (stereo not drawn),-28,4%,3.8µM*,-8%,9%[59 µM],-17%[11.4 µM]
COC(=O)c1ccc(NC(=O)CSc2nnc(C)n2-c2ccccc2)cc1,nt,-6%,-7%,16%,-48%[59 µM],-15%
Cc1ccc(-n2ncc3c2CC(C)(C)CC3NC(=O)c2ccncc2)cc1 (stereo not drawn),3,5%,-7%,13%,68%,-12%

# High-throughput results (PubChem BioAssay)
